Here are results for 38 compounds from PubChem BioAssay (NCATS).

SMILES strings stand for the structures. Where “and” joins values, the source holds several entries; their conditions need not be identical. Equal values may be shown once. Records with an inconclusive call do not appear. The source holds several records for some structures; these can differ, active in one and inactive in another. Unmarked numbers belong to inactive results. Calls of active or inactive are those of the source. The call rests on the fitted dose curve; in most records, active means well fitted activation curve with a large enough effect; inconclusive means small, poorly fitted or top-dose-only effect; inactive means no such curve, though single readings can be large or run the other way.
Potency means the concentration at half of the fitted maximal effect.

The target in the assay is Cellular tumor antigen p53 (Homo sapiens) (UniProt P04637). Put plainly: Primary qHTS for small molecule compounds that upregulate eGFP-tagged delta133p53alpha (in N-terminal) cells. (AID 2060322). Further: nearly all actives have a fitted effect of over 75% in size.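 On activation: cells pre-induced with doxycycline then dosed without doxycycline; series mostly up to about 56 µM; 0% = DMSO vehicle and 100% = reference activator.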 Conditions: NCI-H358 eGFP-delta133p53alpha fluorescence, 24 h; activation: active compounds read high. The text has this: Assay Development and Screening Technology
Cellular tumor antigen p53 (Homo sapiens), sequence (P04637 whole entry, looked up): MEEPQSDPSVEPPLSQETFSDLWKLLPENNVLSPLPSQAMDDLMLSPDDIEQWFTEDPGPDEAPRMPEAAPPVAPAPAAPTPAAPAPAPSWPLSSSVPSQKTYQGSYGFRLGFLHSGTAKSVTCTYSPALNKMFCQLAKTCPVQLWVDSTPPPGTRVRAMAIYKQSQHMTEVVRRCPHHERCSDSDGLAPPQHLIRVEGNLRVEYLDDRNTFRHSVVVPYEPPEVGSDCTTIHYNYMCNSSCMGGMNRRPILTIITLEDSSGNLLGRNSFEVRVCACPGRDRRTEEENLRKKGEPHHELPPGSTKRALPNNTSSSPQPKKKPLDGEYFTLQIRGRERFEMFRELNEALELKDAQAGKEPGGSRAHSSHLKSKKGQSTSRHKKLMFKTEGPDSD
National Center for Advancing Translational Sciences (NCATS),
National Institute of Health (NIH), Rockville, Maryland
Cellular senescence (CS) is one of the hallmarks of aging and age-related diseases. Senescent cells are characterized by an irreversible growth arrest, an increase in senescence-associated beta-galactosidase (SA-beta-gal) activity and p16INK4a expression, an activation of the DNA damage response pathways, and the emergence of a senescence-associated secretory phenotype (SASP).
Delta133p53alpha, a human/primate-specific p53 protein isoform, delays or inhibits the induction of CS and SASP in various types of human cells, including progeria-derived fibroblasts, primary normal astrocytes, and CD8+ T lymphocytes. Induction of delta133p53alpha with small molecule compounds may provide therapeutic opportunities for inhibition of senescence/SASP-associated pathologies in progeria syndromes, astrocyte-mediated neuroprotection in neurodegenerative diseases, and possibly prevention and treatment of a wider range of senescence- and aging-associated diseases.
Here we report the development and validation of a cell-based quantitative high throughput screening (qHTS) assay in 1,536-well format. This qHTS assay uses the NCI-H358 cell line with doxycycline-inducible expression of enhanced green fluorescent protein (eGFP)-tagged delta133p53alpha, which allows efficient and highly quantitative measurement of the protein levels.
PROTOCOL TABLE (as described by Inglese J, Shamu CE and Guy RK. 2007)
SEQUENCE No. (e.g., 1, 2, 3, etc.); […] (e.g., Cells, Incubation, Reagent, etc.); VALUE; DESCRIPTION.
1; Cells; 4uL; 800 doxycycline treated cells / well in doxycycline-free media, 1536-well black, clear-bottom low base Aurora microplates.
2; Compounds; 23 nL; Kalypsis pin tool (Wako) equipped with 1536-well pin heads, 5-azacytidine positive control.
3; Incubation; 24 hr; 37C, 5% CO2; 95% relative humidity.
4; Aspiration; 1x; BioTek EL406 washer dispenser (Agilent).
5; Fixing; 3.5% paraformaldehyde, BioTek EL406 washer dispenser (Agilent).
6; Washing; 1x PBS; BioTek EL406 washer dispenser (Agilent).
7; Nuclei staining; 1:1000 dilution of Hoechst 33342 (Thermofisher), BioTek EL406 washer dispenser (Agilent).
8; Incubation; 20 min; in the dark at room temperature.
9; Washing; 2x, 1x PBS (ThermoFisher), BioTek EL406 washer dispenser (Agilent).
10; Reagent; 10 uL; 1x PBS per well, sealed with clear adhesive tape.
NOTES (numbers refer to sequence numbers above).
1. NCI-H358 cells expressing eGFP-tagged delta133p53alpha were grown in T75 culture flasks and treated with doxycycline for 24h, at 10 ng/ml for eGFP-D133p53a cells (N-terminal cell) and 100 ng/ml for D133p53a-eGFP cells (C-terminal cells). Cells were trypsinized, counted using a Counted 3 Automated Cell Counter (Thermo Fisher), and diluted to a concentration of 200,000 cells/ml. A Multidrop Combi Reagent Dispenser (ThermoFisher) was used to dispense 800 cells/well in […] of doxycycline-free media, into 1536-well black/clear bottom low base plates (AuroraMicroplates).
2. After plating cells, 23 nl of compound library, DMSO vehicle control or positive control (5-azacytidine) were transferred by Pin Tool (Wako). The plate map layout was the same for each plate: (column 1) non-doxycycline treated cells + DMSO vehicle control; (column 2) doxycycline treated cells + DMSO vehicle control baseline; (column 3) doxycycline treated cells + positive control 57.5 uM final concentration 5-azacytidine; (column 4) doxycycline treated cells + serial dilution of 5-azacytidine, 16-point 1:2 titration spanning 1.8 nM to […] final concentration; (columns 5-48) doxycycline treated cells + titration of library compounds.
3. Cells were incubated at 37 °C, 5 % CO2, 95% RH with breathable metal lid for 24h.
4-10. […] After two washes, 10 ul of 1X PBS (Thermo Fisher) was dispensed to each well. Clear adhesive plate seals (VWR) were applied and plates stored at 4 °C.
11. […]
(In general: In qHTS, concentration-response curves come from the screen itself.)
Consider `CCN1CCN(C(=O)Cc2ccc(Nc3ncc(F)c(Nc4ccc(C(=O)Nc5ccccc5Cl)cc4)n3)cc2)CC1`, for which the Potency is 4.78 µM (active) and the activation was 33.8%.

For `NC(N)=NOCC[C@H](N)C(=O)O`, the activation is -12%.

As for `COc1ccc(C(CN(C)C)C2(O)CCCCC2)cc1` (stereo not given), the activation is -16.7% and -7.09% and -5.45%.

Consider `CCOC(=O)C1(c2ccccc2)CCN(CCc2ccc(N)cc2)CC1`, for which the activation is -6.69%.

On to `O=C(N[C@@H](COc1ccc2[nH]c(=O)[nH]c2c1)c1ccccc1)c1cccn(Cc2ccc(F)c(F)c2)c1=O`, for which the Potency is 30.6 µM (active).

As to `O=C(NC(=O)c1c(F)cccc1F)Nc1cc(Cl)c(OC(F)(F)C(F)C(F)(F)F)cc1Cl` (stereo not given), the activation was -13.4%.

Consider `Cc1[nH]nc2ccc(-c3cncc(OC[C@@H](N)Cc4c[nH]c5ccccc45)c3)cc12`, for which the Potency was 8.63 µM (active) and the activation was 8.93%.

For `CCC(CC)(CNC(=O)CCCO)c1cccc(OC)c1`, the activation was 16.7%.

For the compound `OC(c1ccccc1)(c1ccccc1)C1CCNCC1`, the activation is -13.4%.

With `COC1CC(=O)C23C(=O)NC(CC(C)C)C2C(C)=C(C)C(OO)C3/C=C(\C)CCC(O)C1O` (stereo not given), the activation is -4.58%.

With `C[C@@H]1O[C@H](C[N+](C)(C)C)C[C@H]1O`, the activation was -7.38%.

As for `Cc1c(Cl)c(OCC(=O)N2CCN(C)CC2)nc2sc(C(=O)NC3CC3)c(N)c12`, the activation was 5.25%.

With `COc1ccc(C(=O)c2c(C)n(CCN3CCOCC3)c3ccccc23)cc1`, the activation was 1.02%.

Consider `O=C(CCCN1CCC(n2c(=O)[nH]c3ccccc32)CC1)c1ccc(F)cc1`, for which the activation is -4.18%.

In the case of `CNCCc1c[nH]c2ccc(O)cc12`, the activation is -26.4%.

On to `C[C@H](Cc1ccc2c(c1)OC(C(=O)O)(C(=O)O)O2)NC[C@H](O)c1cccc(Cl)c1`, for which the activation is -6.85%.

With `CCC(=O)CCCCC[C@@H]1NC(=O)[C@H]2CCCCN2C(=O)[C@H]([C@@H](C)CC)NC(=O)[C@H](Cc2cn(OC)c3ccccc23)NC1=O`, the activation is -11.2%.

For the compound `COC1=C[C@@H]2[C@@H]3Cc4ccc(OC)c(O)c4[C@]2(CCN3C)CC1=O`, the activation is 8.33%.

Take `Cc1ccc(Cl)c(O)c1`: the activation is 5.08%.

Take `CC(=O)NCCc1c[nH]c2ccccc12`: the activation is -24.3%.

Take `CCCCOC(=O)c1ccccc1C(=O)OCc1ccccc1`: the activation was -2.82%.

As to `O=C(O)c1ccc(=O)[nH]c1`, the activation was 11.9%.

For `CC(C)c1c(CN(C)C(C)Cc2ccccc2)n(C)n(-c2ccccc2)c1=O` (stereo not given), the activation was -14.2%.

Take `C[C@](O)(COc1ccc(C#N)cc1)C(=O)Nc1ccc(C#N)c(C(F)(F)F)c1`: the activation is -20%.

As for `CC(=O)OC[C@]12C[C@H](OC(=O)CC(C)C)C(C)=C[C@H]1O[C@@H]1[C@H](O)C[C@@]2(C)[C@]12CO2`, the Potency was 3.7 µM (active).

For `CC(N)Cc1c[nH]c2ccc(O)cc12` (stereo not given), the activation is -0.781%.

For `S=C(SSC(=S)N1CCCCC1)N1CCCCC1`, the activation was -16.7%.

Turning to `CN(C(=O)C(c1ccccc1)c1ccccc1)[C@H](CN1CC[C@H](O)C1)c1ccccc1`, the activation is 14.8%.

Turning to `c1cncc(OC[C@@H]2CCN2)c1`, the activation was -4.3%.

With `O=[N+]([O-])c1ncc[nH]1`, the activation is 15.2%.

Turning to `CC(C)=CC1C(C(=O)OCN2C(=O)C3=C(CCCC3)C2=O)C1(C)C` (stereo not given), the activation is 17.6%.

Take `COc1ccc2[nH]c(-c3ccccc3)c(CCN(C)C)c2c1`: the activation was -11%.

As to `CCC(C)C1NC(=O)C(C(C)=O)=C1O` (stereo not given), the activation was 13%.

In the case of `Cc1c(Cl)cccc1S(=O)(=O)Nc1nc(CC(=O)N2CCN(C)CC2)cs1`, the activation was -6.21%.

Regarding `CC(C)(O)C=CC(=O)[C@](C)(O)[C@H]1[C@H](O)C[C@]2(C)[C@@H]3CC=C4[C@@H](C=C(O)C(=O)C4(C)C)[C@]3(C)C(=O)C[C@@]12C`, the Potency is 34.3 µM (active).

Take `CCCN(CCC)C1CCc2cccc(O)c2C1` (stereo not given): the activation was 29.8%.

Regarding `C[N+]1(C)CCN(c2ccccc2)CC1`, the activation is -0.912%.

As to `C[C@H]1O[C@@H](n2cnc3c(N)ncnc32)C[C@@H]1O`, the activation is 15%.
